Activity calls are given as the source filed them. Unless noted, how the calls were made is not given here.

The values below come from PubChem BioAssay.

Assay [1] in a line: compounds binding Alexa647 anti-His antibody – biochemical, small-molecule microarray, 635 nm fluorescence, artefact control for SMM control protein annotation, primary screen (AID 1128).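 Further: score merges feature fluorescence with signal-to-noise for each printed compound spot.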 Conditions: higher = more signal.
Assay [2] has as its system Human papillomavirus type 1a E7 protein (residues 1-88). Nature of the assay: HPV1a E7 small-molecule binders, primary screen, biochemical, small-molecule microarray, residues 1-88, 635 nm (AID 1129). Conditions: small-molecule microarray binding, fluorescence 635 nm; higher = more signal.
The target in assay [3] is Focal adhesion kinase 1 (Homo sapiens) (UniProt Q05397). As to the kind of experiment: PTK2 protein binding on printed compound slides – biochemical, small-molecule microarray, 635/667 nm fluorescence, BSA, DTT, primary screen (AID 1130).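 Further: composite of spot emission at 667 nm and signal to noise over triplicate slides.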 Conditions: 635 nm fluorescence, higher = more signal.
Assay [4] relates to Fibrinogen (Alexa647-labelled). Nature of the assay: Alexa647-fibrinogen binding to printed small molecules – biochemical, small-molecule microarray, 635/667 nm fluorescence, artefact control for SMM control-protein annotation, profiling panel (AID 1131).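 Further: z-score merges 667 nm fluorescence with per-spot signal-to-noise over triplicate slides.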 The note with it: fibrinogen-A647 binding fluorescence, higher = more signal.
In assay [5] the target is Follistatin (Homo sapiens) (UniProt P19883). As to the kind of experiment: FST protein binding to printed compounds – biochemical, small-molecule microarray, 635/667 nm fluorescence, primary screen (AID 1132). The note with it: 635 nm fluorescence, higher = more signal.
Assay [6] concerns the target Fibroblast growth factor 2 (Homo sapiens) (UniProt P09038). As to the kind of experiment: basic fibroblast growth factor binding to printed compounds – biochemical, small-molecule microarray, 635/667 nm fluorescence, primary screen (AID 1133). The note with it: FGF2, fluorescence 635/667, higher = more signal.
Assay [7] is described as follows: JC-1 mitochondrial potential readout, lung cancer cells – cell-based, A549, JC-1 fluorescence, basal, 24 h, 100 nL, profiling panel (AID 1138).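 Further: A549 lung adenocarcinoma cells under basal conditions with no added stimulus; test concentration not given here.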 Conditions: higher = more signal.
Another assay relates to Lefty1. Nature of the assay: Lefty1 protein binding to printed compounds – biochemical, small-molecule microarray, 635/667 nm fluorescence, primary screen (AID 1139). Conditions: fluorescence 635/667, higher = more signal.
Assay [8] concerns wheat germ agglutinin (Triticum aestivum), Alexa647-labelled. Nature of the assay: Alexa647-WGA lectin binding to printed small molecules – biochemical, small-molecule microarray, 635/667 nm fluorescence, artefact control for SMM control-protein annotation, profiling panel (AID 1140).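 Further: score merges 667 nm feature emission with signal to noise over triplicate slides.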 The note with it: WGA-A647 binding, 635 nm fluorescence, higher = more signal.
For assay [9], the target named is Luciferin 4-monooxygenase (Photinus pyralis) (UniProt P08659). As to the kind of experiment: inhibition of purified Photinus pyralis luciferase – biochemical, luminescence, purified enzyme, 2006 set, primary screen (AID 1141).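 Further: cell-free assay with purified firefly luciferase at 100 ng per well in PBS; test concentration not given here.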 Conditions: purified firefly luciferase, SteadyGlo luminescence, 30 min; higher = more signal, called active from +8 up or from −8 down.
The test system of assay [10] is Wnt5a (protein binding on small-molecule microarray). Nature of the assay: small molecules binding Wnt5a protein – biophysical, small-molecule microarray, 635/667 nm fluorescence, primary screen (AID 1142).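 Further: fluorescence read at 667 nm with signal to noise per printed feature.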 The note with it: 635 nm fluorescence, higher = more signal.
A short description of assay [11]: ATP-based viability of Huh7 replicon cells – cell-based, CellTiter-Glo luminescence, basal, 48 h, cytotoxicity control for HCV replication inhibitor project, primary screen (AID 1143).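 Further: Huh7 hepatoma cells carrying a hepatitis C replication reporter with no stimulus; test concentration not given here.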 The note with it: higher = more signal, called active from +8 up or from −8 down.
Assay [12] is described as follows: Pseudomonas biofilm growth suppression – PAO1 strain, BacTiter-Glo luminescence, LB-PBS, primary screen (AID 1144). Conditions: P. aeruginosa PAO1 biofilm, 12 h, higher = more signal.
Assay [13] is described as follows: basal CRE-LacZ reporter activity in PC12 – cell-based, unstimulated, primary screen (AID 1145). The note with it: no forskolin, luminescence, 4.5 h, higher = more signal, called active from +8 up or from −8 down.
Assay [14] is described as follows: forskolin-driven CRE-LacZ activity in PC12 – cell-based, CRE-LacZ reporter, forskolin-stimulated, primary screen (AID 1146).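 Further: PC12 cells with 6xCRE LacZ reporter stimulated by forskolin 10 µM; beta-galactosidase reporter signal reflecting CREB driven transcription.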 The note with it: luminescence, 4.5 h, higher = more signal, called active from +8 up or from −8 down.
Assay [15] deals with Streptavidin (Streptomyces avidinii) (UniProt P22629). As to the kind of experiment: compounds binding control protein streptavidin – biophysical, small-molecule microarray, 635/667 nm fluorescence, artefact control for SMM compound annotation, primary screen (AID 1147).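 Further: signal reflects streptavidin binding to arrayed compounds as a control protein.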 The note with it: higher = more signal.
The nature of assay [16]: probe aInhba binding on compound microarray – biochemical, small-molecule microarray, 635/667 nm fluorescence, primary screen (AID 1148).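 Further: score merges 667nm spot fluorescence with signal-to-noise for antibody binding to printed compounds.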 Conditions: higher = more signal.
The target in assay [17] is Torsin-1A (Homo sapiens) (UniProt O14656). Nature of the assay: TOR1A wild-type binding on microarray – cell lysate, small-molecule microarray, lysate, 635/667 nm, primary screen (AID 1149). The note with it: COS7 hTOR1A-WT lysate, 635 nm fluorescence, higher = more signal.
Assay [18] has the same target. As to the kind of experiment: torsin A mutant lysate binding on microarrays – cell lysate, small-molecule microarray, COS7 lysate, 635/667 nm fluorescence, primary screen (AID 1150).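 Further: score pools 667 nm emission and signal to noise measuring lysate protein binding.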 The note with it: COS7 hTOR1A mutant lysate, 635 nm fluorescence, higher = more signal.
Assay [19] deals with Sonic hedgehog protein (Shh). As to the kind of experiment: Sonic hedgehog microarray binding compounds – biochemical, small-molecule microarray, 635/667 nm fluorescence, primary screen (AID 1151).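 Further: Shh protein binding to compounds spotted on small-molecule microarray slides; score combines spot fluorescence intensity with signal-to-noise across triplicate slides.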 Conditions: 635 nm fluorescence, higher = more signal.

Chain of Focal adhesion kinase 1 (Homo sapiens) (Q05397 whole entry, looked up): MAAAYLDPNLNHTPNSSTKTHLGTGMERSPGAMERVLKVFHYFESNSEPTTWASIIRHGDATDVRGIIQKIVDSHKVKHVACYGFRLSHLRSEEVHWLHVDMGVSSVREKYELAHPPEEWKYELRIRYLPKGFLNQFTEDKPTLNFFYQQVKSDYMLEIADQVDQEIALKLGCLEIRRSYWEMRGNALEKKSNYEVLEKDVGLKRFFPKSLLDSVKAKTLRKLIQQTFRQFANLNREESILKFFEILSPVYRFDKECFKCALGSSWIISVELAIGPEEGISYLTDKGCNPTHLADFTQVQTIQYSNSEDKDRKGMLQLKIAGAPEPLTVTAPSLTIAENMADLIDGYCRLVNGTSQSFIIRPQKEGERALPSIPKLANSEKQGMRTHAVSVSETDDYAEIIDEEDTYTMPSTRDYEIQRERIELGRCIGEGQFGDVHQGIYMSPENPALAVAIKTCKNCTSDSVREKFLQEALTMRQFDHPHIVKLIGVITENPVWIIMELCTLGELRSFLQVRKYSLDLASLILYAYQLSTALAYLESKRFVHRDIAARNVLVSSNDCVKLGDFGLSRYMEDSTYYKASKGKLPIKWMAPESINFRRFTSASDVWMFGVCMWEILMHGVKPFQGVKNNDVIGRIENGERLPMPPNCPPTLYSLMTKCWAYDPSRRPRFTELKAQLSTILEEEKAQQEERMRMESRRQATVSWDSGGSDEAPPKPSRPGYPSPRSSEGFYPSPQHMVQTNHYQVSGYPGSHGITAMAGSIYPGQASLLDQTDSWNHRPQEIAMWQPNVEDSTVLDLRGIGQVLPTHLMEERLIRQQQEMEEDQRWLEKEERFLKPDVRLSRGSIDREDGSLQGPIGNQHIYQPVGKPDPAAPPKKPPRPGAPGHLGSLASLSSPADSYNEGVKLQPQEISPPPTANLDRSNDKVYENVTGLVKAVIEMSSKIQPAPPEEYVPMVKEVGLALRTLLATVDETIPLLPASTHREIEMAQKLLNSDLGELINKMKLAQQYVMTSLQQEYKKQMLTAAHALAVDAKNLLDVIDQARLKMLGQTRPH
Chain of Luciferin 4-monooxygenase (Photinus pyralis) (P08659 whole entry, looked up): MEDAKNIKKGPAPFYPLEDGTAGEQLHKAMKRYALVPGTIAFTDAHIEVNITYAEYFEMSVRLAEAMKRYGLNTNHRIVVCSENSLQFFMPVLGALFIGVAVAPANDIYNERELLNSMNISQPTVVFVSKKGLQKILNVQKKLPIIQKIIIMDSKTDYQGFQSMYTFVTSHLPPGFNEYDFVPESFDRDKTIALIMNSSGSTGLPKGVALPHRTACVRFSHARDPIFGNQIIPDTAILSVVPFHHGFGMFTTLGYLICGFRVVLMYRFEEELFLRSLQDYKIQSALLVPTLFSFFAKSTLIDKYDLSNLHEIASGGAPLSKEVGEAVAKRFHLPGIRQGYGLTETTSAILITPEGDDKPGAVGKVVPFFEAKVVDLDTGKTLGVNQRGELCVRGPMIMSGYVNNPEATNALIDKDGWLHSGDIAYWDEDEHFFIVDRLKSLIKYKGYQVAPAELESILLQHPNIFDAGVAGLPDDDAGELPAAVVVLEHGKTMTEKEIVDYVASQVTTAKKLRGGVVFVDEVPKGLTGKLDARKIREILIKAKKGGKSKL
Chain of Fibroblast growth factor 2 (Homo sapiens) (P09038 whole entry, looked up): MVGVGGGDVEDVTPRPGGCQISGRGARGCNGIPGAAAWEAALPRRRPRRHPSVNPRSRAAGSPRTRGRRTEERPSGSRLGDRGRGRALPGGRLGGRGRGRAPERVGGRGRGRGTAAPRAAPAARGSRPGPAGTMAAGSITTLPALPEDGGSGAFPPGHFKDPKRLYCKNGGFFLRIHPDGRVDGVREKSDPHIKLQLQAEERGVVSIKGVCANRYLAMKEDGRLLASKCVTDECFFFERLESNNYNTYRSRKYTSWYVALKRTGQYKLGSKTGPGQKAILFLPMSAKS
Chain of Streptavidin (Streptomyces avidinii) (P22629 whole entry, looked up): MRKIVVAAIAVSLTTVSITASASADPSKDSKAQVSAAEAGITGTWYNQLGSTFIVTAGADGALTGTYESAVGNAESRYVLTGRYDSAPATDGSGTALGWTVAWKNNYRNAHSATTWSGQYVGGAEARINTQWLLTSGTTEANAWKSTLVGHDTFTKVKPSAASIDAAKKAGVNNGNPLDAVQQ
Chain of Torsin-1A (Homo sapiens) (O14656 whole entry, looked up): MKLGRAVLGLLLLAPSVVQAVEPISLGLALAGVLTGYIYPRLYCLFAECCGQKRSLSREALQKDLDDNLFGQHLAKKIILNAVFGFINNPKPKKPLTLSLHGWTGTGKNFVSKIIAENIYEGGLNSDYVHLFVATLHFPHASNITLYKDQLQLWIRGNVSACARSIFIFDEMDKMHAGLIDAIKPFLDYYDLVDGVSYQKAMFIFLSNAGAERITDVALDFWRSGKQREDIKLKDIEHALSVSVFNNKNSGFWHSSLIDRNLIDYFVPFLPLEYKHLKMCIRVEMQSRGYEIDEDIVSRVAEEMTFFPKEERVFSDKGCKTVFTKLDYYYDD
Chain of Follistatin (Homo sapiens) (P19883 whole entry, looked up): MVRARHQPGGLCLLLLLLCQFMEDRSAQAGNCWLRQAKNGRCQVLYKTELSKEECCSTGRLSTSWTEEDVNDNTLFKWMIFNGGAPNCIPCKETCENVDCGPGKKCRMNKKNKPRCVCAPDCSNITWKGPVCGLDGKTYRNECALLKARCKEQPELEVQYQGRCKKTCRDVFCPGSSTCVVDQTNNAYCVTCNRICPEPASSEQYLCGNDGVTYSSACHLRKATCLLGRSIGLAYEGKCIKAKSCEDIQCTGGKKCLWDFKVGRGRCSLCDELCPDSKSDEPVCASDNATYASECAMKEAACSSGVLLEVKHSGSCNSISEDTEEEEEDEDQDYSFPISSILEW

Consider `COc1ccc(C(O)C2C=CC3C(=O)N(C)C(=O)C3N2N2CCCCC2)cc1OCc1ccccc1` (stereo not given), for which the composite z-score in assay [1] is 1.31; in assay [2] it was 1.2; in assay [3], 0.391; in assay [4] it was 0.838; in assay [5], 0.795; in [6], -0.444. The composite z-score in the assay on Lefty1 was -0.24; in assay [8], 0.951; in assay [10], 0.0847; in assay [15], 0.701; in [16] it was -0.0332; with Torsin-1A (Homo sapiens) [17], 0.0884. The composite z-score with Torsin-1A (Homo sapiens) [18] is 0.836; in assay [19], -0.282. In addition, the z-score in assay [7] was 0.0785; in [9], -0.381 (inactive); in assay [11] it was 0.135 (inactive); in [12], -0.314 (inactive); in assay [13], 0.433 (inactive); in [14], -0.342 (inactive).
On to `COCCCNC(=O)[C@@]1(c2ccc([N+](=O)[O-])cc2)CC(=O)N(C2CCCCC2)[C@@H]1c1ccc(CO)cc1`, for which the composite z-score is 1.13 in assay [1]; 0.542 in assay [2]; 0.643 in assay [3]; -0.523 in [4]; -0.0809 in assay [5]; 0.269 in [6]. Also, the composite z-score in the assay with Lefty1 was -1.4; in [8] it was -0.273; in assay [10], -0.155; in assay [15], -0.826; in assay [16], -0.417; in the assay with Torsin-1A (Homo sapiens) [17], 0.661. Further, the composite z-score in the assay with Torsin-1A (Homo sapiens) [18] is -0.699; in assay [19] it was -0.256. For the same molecule, the z-score was 0.612 in assay [7]; -0.501 (inactive) in assay [9]; -1.72 (inactive) in [11]; 0.0997 (inactive) in assay [12]; -0.269 (inactive) in assay [13]; 0.207 (inactive) in assay [14].
With `COc1cc(CO)cc(I)c1O[C@H]1C=C(C(=O)NCCO)C[C@@H](N(CC2CCCCC2)C(=O)c2cc3ccccc3oc2=O)[C@@H]1O`, the composite z-score is 0.309 in [1]; 0.238 in assay [2]; -0.071 in assay [3]; 1.02 in assay [4]; 0.175 in [5]; 1.17 in [6]. Also, the composite z-score was 0.275 with Lefty1; 0.516 in [8]; 0.159 in assay [10]; 0.745 in assay [15]; -0.0332 in [16]; 0.0653 in the assay with Torsin-1A (Homo sapiens) [17]. In addition, the composite z-score in the assay with Torsin-1A (Homo sapiens) [18] worked out at 0.0077; in assay [19], 0.568. Further, the z-score was 0.272 in [7]; -0.462 (inactive) in assay [9]; -0.0365 (inactive) in [11]; -0.143 (inactive) in assay [12]; 1.13 (inactive) in assay [13]; -1.27 (inactive) in assay [14].
Regarding `CCCC=C(CCC)[C@@H](NS(=O)(=O)c1ccc(-c2ccccc2)cc1)c1ccc(C(=O)OC)cc1`, the composite z-score is 0.5 in [1]; -0.997 in [2]; -0.15 in assay [3]; -0.285 in [4]; -0.407 in [5]; -0.624 in assay [6]. Besides, the composite z-score with Lefty1 was -0.707; in assay [8], -0.153; in [10], -0.228; in [15], 0.111; in assay [16], -0.0791; with Torsin-1A (Homo sapiens) [17] it was -0.269. Further, the composite z-score was -0.383 in the assay with Torsin-1A (Homo sapiens) [18] and -0.948 in assay [19]. The z-score in assay [7] is -2.58; in assay [9], 1.67 (inactive); in [11] it was -3.56 (inactive); in [12], -0.308 (inactive); in assay [13], -0.182 (inactive); in assay [14], -0.289 (inactive).
Take `O=C/C=C/c1ccccc1Cl`: the composite z-score is -0.761 in assay [1]; -0.836 in [2]; 0.878 in [3]; 0.0503 in assay [4]; 0.0323 in assay [5]; -0.517 in [6]. In addition, the composite z-score in the assay with Lefty1 is -0.239; in assay [8] it was 0.687; in [10], -0.159; in assay [15], 0.143; in [16], 0.0705; in the assay with Torsin-1A (Homo sapiens) [17] it was -0.342. The composite z-score with Torsin-1A (Homo sapiens) [18] was 0.081; in [19] it was -0.0129. Further, the z-score in assay [7] is 0.653; in assay [9] it was -2.21 (inactive); in assay [11], -0.724 (inactive); in assay [12] it was -0.904 (inactive); in [13], -0.0243 (inactive); in assay [14], -0.468 (inactive).
